Source: PubChem BioAssay (NCI)
About 83,000 compounds went through this panel and 20% of them were active in at least one assay; those are over-represented in the sample as a whole.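 Compound tested at a single concentration for 48 hours in 96-well plates; a percent growth value below 10 was scored as active.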 A number with no mark means an inactive call. Activity calls are given as the source filed them.

test system: MDA-MB-468 breast; experiment: NCI-60 one-dose screen, 48 h (100 = growth as untreated, 0 = no growth, -100 = all killed); details: 10 µM unless noted

Row | Compound | growth
1 | Cc1ccccc1CNc1ncnc2[nH]ncc12 | 87.7%
2 | S=C(S)NCCc1c[nH]c2ccccc12 | 98.6%
3 | COc1ccc(Nc2ccc3ccccc3c2)cc1 | -2.03% (active)
4 | CC(=O)O[C@H]1CC[C@@]2(C)C(=CC[C@@H]3[C@@H]2CC[C@]2(C)C(=O)N(O)C(=O)C[C@@H]32)C1 | 83.6%
5 | CNCCCNCCCN1C(=O)c2ccc3c4c(ccc(c24)C1=O)C(=O)N(CCCNCc1ccccc1OC)C3=O | -69.5% (active)
6 | COc1cc(-c2nc3ccccc3[nH]2)ccc1OCc1nnc(-c2ccc(CC(C)C)cc2)o1 | 94.1%
7 | CCCCOC(=O)OCc1cc(=O)c(O)co1 | 97.5%
8 | COC(=O)C(Cc1ccccc1)NC(=O)NC(=O)NC(=O)CI (stereo not given) | 82.8%
9 | CCCCn1c(=O)c(C2CNC(=O)c3ccccc3N2)cc2ccccc21 (stereo not given) | 107%
10 | CN1CCN(Cc2ccc(NC(=O)c3cncc(C#Cc4c(N)ncc5ccc(F)cc45)c3)cc2C(F)(F)F)CC1 | 54.3%
11 | COc1ccc(/C=C2\COc3ccc(O)c(O)c3C2=O)cc1OC | -22.8% (active)
12 | CCN(c1ccc(C(=O)N2CCN(c3ccccc3)CC2)cc1)S(C)(=O)=O | 92.5%
13 | CCOC(=O)c1cnn(-c2ccc(S(N)(=O)=O)cc2)c1N | 94.7%
14 | CS(=O)(=O)Nc1cc(-c2ccc3ncnc(Nc4cccc(Cl)c4)c3c2)cnc1Cl | -55.7% (active)
15 | Cn1cc(C2=C(c3cccc4ccccc34)C(=O)NC2=O)c2cc(Br)ccc21 | 87.2%
16 | CCOc1ccc(C(=O)O)cc1 | 83.4%
17 | O=C1NC(=S)N[C@H]1CC(=O)n1cnc2ccccc21 | 86.3%
18 | Fc1cccc(COc2ccc(Nc3ncnc4onc(-c5ccccc5)c34)cc2)c1 | 9.54% (active)
19 | COc1ccccc1N1CCN(C(=S)Nc2ccccc2)CC1 | 97%
20 | CON1CCC[C@]2(C)[C@H]3CC[C@@H]4[C@H]5[C@@H](O)C(C)(C)CC[C@]5(CO)CC[C@@]4(C)[C@]3(C)CC[C@H]2C1(C)C | 114%

Row | Compound | growth
21 | Cc1[nH]c(C(=O)Nc2ccccc2OC2CCNC2)c(Cl)c1Cl (stereo not given) | 53.8%
22 | O=C1/C=C/[C@@H](O)[C@@H]2C[C@@H](O)C[C@H]2/C=C/CCC[C@H]([C@@H](O)CO)O1 | -5.34% (active)
23 | COC(=O)[C@H]1[C@H](OC)[C@@H](OC(=O)/C=C/c2ccncc2)CC2CN3CCc4c([nH]c5cc(OC)ccc45)[C@@H]3C[C@@H]21 (stereo not given in full) | 53.6%
24 | O=C1Nc2ccccc2[C@]12CC(c1ccccc1)=NN2 | 56.5%
25 | CCOC(=O)C(=Cc1cccc(C#N)c1)C(=O)OCC | 43%
26 | CCOC(=O)c1[nH]c(=O)c2c(C)nc(-c3ccccc3)cc2c1O | 92.9%
27 | COc1cc2oc(-c3cccc(NC(=O)Nc4ccc5c(c4)OCO5)c3)cc(=O)c2c(OC)c1OC | 75.2%
28 | CC[C@@H](C)[C@H](NC(=O)Cn1cc(CNC(=O)[C@@H](NC(=O)OCc2ccccc2)C(C)C)nn1)C(=O)O | 98.5%
29 | C/C=C/C(N)=O | 101%
30 | CCOc1ccc(/C=N/Nc2cc(C)nc3ccc(Cl)cc23)cc1 | -9.24% (active)
31 | COc1ccc2c(c1)OC(N)=C(C#N)C2c1cc(OC)c(OC)c(OC)c1 (stereo not given) | -20.9% (active)
32 | CS(=O)(=O)N1CCN(Cc2cc3nc(-c4cccc5[nH]ncc45)nc(N4CCOCC4)c3s2)CC1 | -19.6% (active)
33 | CS(=O)(=O)c1ccc(/C(=N/N=C(N)N)c2ccc(F)cc2)cc1 | -5.12% (active)
34 | CCC(C)(C)c1ccc(OCCCCCCN2CCN(c3ccc(C)c(Cl)c3)CC2)cc1 | 47.1%
35 | Cc1ccc2ccc3ccc(C)nc3c2n1.Cc1ccc2ccc3ccc(C)nc3c2n1.Oc1c(Cl)cc(Cl)c2ccc(CN3CCCCC3)nc12.[Ru] | -80% (active)
36 | CCc1ccc2c(c1)N(CCO)C1=C(C(=O)OC1)C2c1cccc(Br)c1 (stereo not given) | 25.8%
37 | COc1cc(/C=N/Nc2nc(-c3ccc(F)cc3)c(C#N)c(N3CCOCC3)n2)ccc1O | 87.4%
38 | CCCCCCCCCCCCCCCC[N+]1(C)CCN(SN2CC[N+](C)(CCCCCCCCCCCCCCCC)CC2)CC1 | 52.2%
39 | CN(C)C(C)(C)CC(C)(C)C | 116%
40 | CCCCCCCOc1cccc(/C=C2\N=C3SCCCN3C2=O)c1 | 89.2%
